Cy5 interf NS3h: counter-screen for HCV NS3 helicase inhibitors: fluorescence interference. fluorescence interference ratio at 100 µM. Cy5-dT15 DNA with NS3h; actives lie on both sides; signal over control mean, under 1 quenches. 16,000 compounds, 6% hits;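 active means compound fluorescence over control fluorescence at most 0.8, a quencher, or at least a set upper limit, an enhancer; inactive means ratio between 0.8 and the set upper limit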
HCV NS3h FP: blocks HCV NS3 helicase binding to DNA | NS3h Cy5-dT15 DNA binding, fluorescence polarization | inhibition, % at 100 µM | 16,000 compounds, 1.6% hits;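 active means inhibition above the average over every tested compound plus 3 SD, cut at about 40% in these data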
Of the large screens only hits and unclear results are named; the others gave an inactive call. Hits are enriched below; roughly 6.8% of the tested compounds scored in any of these assays.

COc1ccc(Cl)cc1NC(=O)CN(c1cccc([N+](=O)[O-])c1)S(=O)(=O)c1ccccc1	none
Cc1ccc2oc(Nc3nc(C)cc(=O)[nH]3)nc2c1	none
CCCc1cc2c(-c3ccccc3)cc(=O)oc2cc1OC	none
COC(=O)c1cc(-c2ccc(/C=C(\C#N)c3nc4ccccc4[nH]3)o2)ccc1Cl	none
CCC1=NN(C(=O)c2ccc(Cl)cc2)C(O)(c2ccc(Br)cc2)C1 (centres undefined)	none
COc1ccc(/C=N\n2cnnc2)cc1Br	none
COc1ccc(NC(=O)CSc2nc3ccccc3s2)c(OC)c1	Cy5 interf NS3h 0.63
O=C1NC(=Nc2cccnc2)S/C1=C\c1ccc(F)cc1	none
C/C(=N/NC(N)=O)C1CC1(C)C(C)(C)C (centres undefined)	HCV NS3h FP 44.1
COc1ccc(S(=O)(=O)N(CCc2ccccc2)CC(=O)NC2CCCCC2)cc1	none
N#Cc1c(N)[nH]c(=S)c(C#N)c1-c1ccc(Br)cc1	none
CC(C)c1ccc(/C=N\N=C2/NC(=O)C(Cc3ccccc3)S2)cc1 (centres undefined)	none
CC(C)OC(=O)c1cc2nc(-c3cccs3)cc(C(F)(F)F)n2n1	Cy5 interf NS3h 0.66
COc1cc(NS(=O)(=O)c2ccc(NC(=O)c3ccc(-c4ccccc4)cc3)cc2)ncn1	none
COc1cccc(CN2CCN(Cc3ccc(Br)cc3)CC2)c1OC	none
Cc1ccc2cc(C3=C/C(=C/c4ccc([N+](=O)[O-])o4)C(=O)O3)ccc2c1	Cy5 interf NS3h 0.77
Cc1cccc(NC(=O)CSc2nc3ccc(C)cc3[nH]2)c1	Cy5 interf NS3h 0.65
CN=C(NOCc1ccccc1)c1nonc1N	none
NC(=O)c1cc2nc(-c3cccs3)cc(C(F)(F)F)n2n1	Cy5 interf NS3h 0.657
O=C1NC(=O)N(c2ccc(Cl)cc2)C(=O)/C1=C\c1ccc(-c2ccccc2[N+](=O)[O-])o1	none
COC(=O)COc1ccc(C=C2C(=O)NC(=S)NC2=O)cc1OC	none
O=C(Nc1ccc2c(c1)C(=O)OC2)NC1CCCCC1	Cy5 interf NS3h 1.4
O=C(Nc1ccc(-c2nc3ccccc3o2)c(O)c1)c1ccc(-c2cccc([N+](=O)[O-])c2)o1	Cy5 interf NS3h 0.77
O=C(O)c1cc(C(=O)O)cc(N2C(=O)c3cccc4c([N+](=O)[O-])ccc(c34)C2=O)c1	none
O=C(NC1CCS(=O)(=O)C1)/C(=C\c1ccc(Br)cc1)NC(=O)c1ccccc1 (centres undefined)	Cy5 interf NS3h 1.3
C(=N/n1cnnc1)/c1cc2ccccc2[nH]1	Cy5 interf NS3h 0.74
COc1ccc(NC(=O)c2ccc(Cl)cc2)cc1Cl	none
COC(=O)c1cc(NC(=O)c2cccc(OCc3ccccc3)c2)cc(C(=O)OC)c1	Cy5 interf NS3h 1.2
Cc1ccc(-c2nc3cc(NC(=O)C(C)C)ccc3o2)cc1	none
O=C1CSC(=O)N1c1ccc(O)cc1	none
CCN(CC)/C(=N\OCc1ccc(Cl)cc1Cl)c1nonc1N	Cy5 interf NS3h 0.67
O=C(c1cc2nc(-c3cccs3)cc(C(F)(F)F)n2n1)N1CCc2ccccc2C1	none
O=C(NC(=S)Nc1ccc(Cc2ccncc2)cc1)c1ccccc1	none
Cc1ccc(-c2nc3ccccn3c2NC(=O)c2ccccc2)cc1	Cy5 interf NS3h 0.78
CC(=O)NS(=O)(=O)c1ccc(NS(=O)(=O)c2ccc(C)cc2)cc1	none
C=CCCCC(=O)Nc1ccc(Cl)cc1Cl	none
C=CCn1c(SCC(=O)c2ccc(Br)cc2)nc2sc3c(c2c1=O)CCN(C)C3	none
O=C(Nc1cccc(Cl)c1)Nc1nnc(Cc2ccc(Cl)cc2Cl)s1	none
COc1ccc(NC(=O)CSc2ccncc2)c([N+](=O)[O-])c1	Cy5 interf NS3h 0.64
Cc1ccc(C2=NN(C(=N)SC3CC(=O)N(c4ccc(C(=O)O)cc4)C3=O)C(c3ccc(Br)cc3)C2)cc1 (centres undefined)	none
COc1cc(C(=O)Nc2ccc(C(C)C)cc2)c([N+](=O)[O-])cc1OC	none
Cc1ccc(C(=O)N/C(=C\c2cccc([N+](=O)[O-])c2)C(=O)Nc2ccc(C)cc2C)cc1	Cy5 interf NS3h 1.3
O=C(Nc1ccc(-c2nc3ccccc3s2)c(O)c1)c1ccc(-c2cccc([N+](=O)[O-])c2)o1	Cy5 interf NS3h 0.563
C=CCOc1c(I)cc(/C=C2/C(=O)NC(=O)N(c3ccc(OC)cc3)C2=O)cc1OC	none
CC1=C(C(=O)OCCOC(C)C)C(c2coc3ccccc3c2=O)C2=C(CCCC2=O)N1 (centres undefined)	none
COc1c(Cl)cc(C(=O)Nc2ccc3oc(-c4ccccc4)nc3c2)cc1Cl	none
Nc1ccc(Oc2ccc(N)c(N)c2)cc1	Cy5 interf NS3h 0.188
CC(=O)Oc1cccc(N2C(=O)c3ccc(C(=O)Nc4cccc(C(=O)NCC(C)C)c4)cc3C2=O)c1	Cy5 interf NS3h 0.73
CC1=NC(=S)C(C#N)C(c2ccccc2)=C1 (centres undefined)	none
O=C(NNc1nc(-c2ccccc2)cs1)c1cccc(Br)c1	none
Cc1ccc(C(=O)Nc2ccccc2C(=O)NC(Cc2c[nH]c3ccccc23)C(=O)O)cc1 (centres undefined)	none
COc1ccc(CCNC(=O)c2ccc(N(Cc3ccc(Cl)cc3)S(C)(=O)=O)cc2)cc1OC	Cy5 interf NS3h 0.75
CSc1ccccc1NC(=O)c1nn2c(c1Br)NC(c1cccs1)CC2C(F)(F)F (centres undefined)	Cy5 interf NS3h 0.74
O=C(Nc1ccc(NC(=O)c2ccc(-c3ccc([N+](=O)[O-])cc3)o2)cc1)c1ccco1	Cy5 interf NS3h 0.674
O=C1NC(=S)S/C1=C/c1ccc(-c2ccccc2)o1	none
